# Laboratory results: PubChem BioAssay (NCI)
# Compounds without any hit were thinned out: in the full panel of roughly 83,000, 20% have a hit.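 Single-dose data. Exposure time 48 hours. Values below 10 considered active.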 A number with no mark means an inactive call. Active and inactive are the calls of the source.
# What was measured:
# Assay in all cases: NCI-60 one-dose screen, 48 h (100 = growth as untreated, 0 = no growth, -100 = all killed)
# Settings in all cases: 10 µM unless noted
# HT29 colon = system: HT29 colon
# SNB-75 CNS = system: SNB-75 CNS
# SNB-19 CNS = system: SNB-19 CNS
# U251 CNS = system: U251 CNS
# PC-3 prostate = system: PC-3 prostate
# SK-MEL-5 melanoma = system: SK-MEL-5 melanoma
# UACC-62 melanoma = system: UACC-62 melanoma
# LOX IMVI melanoma = system: LOX IMVI melanoma
# SK-MEL-28 melanoma = system: SK-MEL-28 melanoma
# SK-MEL-2 melanoma = system: SK-MEL-2 melanoma
SMILES,growth (HT29 colon),growth (SNB-75 CNS),growth (SNB-19 CNS),growth (U251 CNS),growth (PC-3 prostate),growth (SK-MEL-5 melanoma),growth (UACC-62 melanoma),growth (LOX IMVI melanoma),growth (SK-MEL-28 melanoma),growth (SK-MEL-2 melanoma)
COC(=O)[C@]1(CCSC)N[C@H](c2cn(-c3ccccc3)nc2C)[C@@H]2C(=O)N(c3ccccc3)C(=O)[C@@H]21,103%,86%,109%,105%,101%,101%,102%,96.1%,109%,121%
Clc1cccc(Cc2cn3cc(-c4ccccc4)nc3s2)c1,53.4%,73.8%,65.8%,67.7%,51.8%,2.66% (active),23.3%,23.5%,48.8%,72%
C=C1c2c(C)nn(-c3ccc(C#CCOC4OC(CO)C(O)C(O)C4O)cc3)c2N(C)C23C[C@H]1C1(C)c4c(C)nn(-c5ccc(C#CCOC6OC(CO)C(O)C(O)C6O)cc5)c4N(C)C(C)(C[C@H]12)C3 (stereo not given in full),8.04% (active),6.04% (active),2.15% (active),-35% (active),-26.1% (active),-74.7% (active),-36.7% (active),-42.4% (active),5.91% (active),-43.5% (active)
O=C(CCc1nnc2sc(-c3ccc(Cl)cc3Cl)nn12)c1nc2ccccc2[nH]1,-12.9% (active),-45.8% (active),7.75% (active),-83.1% (active),-38.5% (active),-70.2% (active),-85.1% (active),-58% (active),-60.1% (active),-68.9% (active)
O=C(/C=C/c1ccccc1)CC(c1ccccc1)N1CCOCC1 (stereo not given),-39.3% (active),105%,71.8%,0.707% (active),89%,98.9%,85.4%,-92% (active),107%,-24.5% (active)
Cc1ccc(C(=O)Nc2ccc(Cl)cc2C(=O)NCc2ccccc2)cc1,23.3%,67.3%,92.8%,81.5%,76.6%,78.4%,70.7%,79.2%,83.7%,51.7%
CC/C(=C\c1ccc(N(C)C)cc1)c1nc2ccccc2c(=O)[nH]1,81.7%,88.3%,102%,86.3%,107%,97.4%,84.1%,94.2%,152%,-13.9% (active)
CC(=O)Oc1ccc(C23c4ccccc4C2(OC(C)=O)c2cc(OC(C)=O)ccc23)cc1 (stereo not given),111%,54%,65.9%,9.83% (active),30.9%,88.8%,77.8%,48.2%,124%,97.9%
COc1ccc(-c2cnnn2-c2cc(OC)c3c(c2)OCO3)cc1,1.26% (active),23.1%,39.4%,3.74% (active),4.25% (active),18.1%,26.8%,17.8%,55%,22.4%
O=C(/C=C/c1cc2ccccc2[nH]c1=O)c1ccc(O)cc1,55.5%,40.3%,57.4%,21.9%,10.5%,96.1%,83.8%,26.8%,99.9%,83.7%
O=C(NN(C(=O)c1ccccc1)c1cccs1)c1ccccc1,98.5%,90.7%,100%,111%,83.4%,101%,88.1%,93.7%,115%,107%
CCC(c1ccccc1)c1noc(CCN(CC)CC)n1 (stereo not given),117%,86.6%,105%,98.1%,95.5%,102%,98.9%,100%,101%,19.4%
OC(CCC(O)(c1ccccc1)c1ccccc1)(c1ccccc1)c1ccccc1,78.4%,83.9%,106%,87.7%,24.4%,90.6%,62.2%,71.4%,112%,97.5%
Cc1nn(-c2ccc(Br)cc2)c2nc3c(nc12)C(=O)C(=O)c1ccccc1-3,99.8%,85.7%,92.5%,103%,87.7%,89.6%,90.6%,88.1%,96.3%,102%
Cc1nc(N)[nH]c(=O)c1C,107%,99.4%,95.4%,95.4%,117%,108%,91.1%,102%,120%,-10.2% (active)
CCC(CC)NCCCCCNc1cc(OC)cc2cccnc12,77.3%,73.4%,91.1%,86.5%,97.3%,95.4%,94.4%,86.3%,108%,79.8%
Cc1cc(NC(=O)c2ccc(N)cc2)ccc1N=Nc1ccc2c(O)c(N=Nc3ccc(Cl)c(S(=O)(=O)O)c3)c(S(=O)(=O)O)cc2c1,91%,104%,105%,68.7%,92%,65.1%,88.5%,72.7%,96.4%,98.3%
Nc1nc(SCc2ccccc2Cl)c(-c2ccccc2)c(SCc2ccccc2Cl)n1,64.3%,107%,116%,86.9%,76.3%,109%,99.6%,84.7%,101%,120%
CCCCCCOc1ccc(/C=N/NC(N)=S)cc1,38.7%,58.9%,80.1%,58.4%,49.4%,53.6%,44.6%,55.6%,76.1%,69.6%
COc1ccc(-c2noc(N)c2-c2cc(OC)c3c(c2)OCO3)cc1,7.22% (active),3.98% (active),53.5%,10.7%,31.1%,21.2%,44.1%,29.7%,51.8%,-1.35% (active)
O=[P@@]1(c2ccccc2)O[C@H](COCc2ccccc2)[C@@H](OCc2ccccc2)[C@H](OCc2ccccc2)[C@H]1NCc1ccccc1,10.9%,27.9%,33.9%,20.9%,10.5%,38%,24%,5.71% (active),49.2%,29.5%
CCCc1cccc(CCC)c1O,103%,118%,109%,85.7%,100%,104%,107%,100%,117%,133%
O=[N+]([O-])c1ccc2c(c1)S(=O)c1cc([N+](=O)[O-])ccc1N2,95%,87.2%,109%,105%,88.6%,96.2%,93.5%,102%,104%,105%
S=c1[nH]nc2sc3ccccc3n12,101%,81.6%,106%,105%,112%,106%,97.4%,99.2%,114%,103%
CCN(CC)CCOc1ccc(C2=C(c3ccccc3)CCc3cc(OC)ccc32)cc1,-50% (active),44.2%,53.8%,22.2%,7.49% (active),-68% (active),-60.2% (active),-59.6% (active),-96.2% (active),-83.1% (active)
O=c1ccn(C2CCCO2)c(=O)[nH]1 (stereo not given),98.3%,91.9%,109%,97.2%,105%,111%,109%,107%,108%,124%
C[N+]1(CCc2ccccc2)CCC(CCC2CC[N+](C)(CCc3ccccc3)CC2)CC1 (stereo not given),94%,83.9%,98.1%,87.9%,101%,100%,85.7%,102%,111%,119%
COc1ccc(-c2nn(-c3cccc(Cl)c3)cc2C2CC(c3ccccc3)=NN2C(C)=O)cc1 (stereo not given),62.7%,-3.45% (active),72.9%,66.7%,69%,77.2%,83.5%,76.7%,69.9%,-2.7% (active)
